Assay outcomes as filed in PubChem BioAssay.
Most compounds without a hit are left out; they make up all but 2.1% or so of the library.
aSyn yeast inh = inhibitors of alpha-synuclein toxicity in yeast; Yeast expressing alpha-synuclein, growth rescue, BacTiter-Glo, 24 h; Potency, µM (series often up to 46.1 µM), without a hit: top-dose growth rescue (activation), hits mostly activators; 370,000 tested, 0.14% active; AID 652106; further: % of control where 0% means no effect; nearly all actives have a fitted effect of over 65% in size
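Galactose-induced alpha-syn yeast (OD600=0.02, raffinose-pregrown) + pinned cpd, 24 hr, 30 deg C; growth by BacTiter-Glo luminescence. Growth restoration scores as activation.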
Abeta rescue = A-beta toxicity reversal in yeast; Potency, µM (top dose mostly 46.1 µM), hits mostly activators; yeast expressing A-beta42, growth rescue, OD600, 48 h; response scale: 0% DMSO, 100% iron-clioquinol control; 410,000 tested, 0.063% active; further: nearly all actives have a fitted effect of over 55% in size
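Yeast A-beta toxicity model in growth medium with pinned compounds, 48 h at 30 C; growth read as absorbance at 600 nm. Normalized to FeCl3/clioquinol equimolar mix (positive) and DMSO (negative).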
FUS yeast rescue = suppressors of FUS proteinopathy in yeast | AID 1347120 | Potency, µM (highest dose often 76.6 µM), hits mostly activators | 390,000 tested, 0.24% active | S. cerevisiae FUS-expressing, growth rescue, OD600, 24 h;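 further: plate controls were DMSO vehicle for no effect and reference control for full effect; nearly all actives have a fitted effect of over 55% in size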
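Steps: raffinose overnight preculture; dilution to OD 0.005 in 2% galactose minimal medium; compound addition (concentration series); 24hr at 30C, 99% humidity; absorbance read at 600 nm.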
TDP-43 yeast inh = TDP-43 toxicity inhibition in yeast; Potency, µM (top dose mostly 46.1 µM), for inactives: at the top dose growth rescue (activation), actives largely listed as activators; TDP-43 expressing yeast growth rescue, BacTiter-Glo, 24 h; 410,000 tested, 1.8% active; AID 652104; further: % of control where 0% means no effect; nearly all actives have a fitted effect of over 50% in size
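In this qHTS, compounds that restore growth of yeast expressing TDP-43 appear as activators. Cells (OD600=0.02, galactose medium, raffinose-pregrown) are incubated with compound 24 hr at 30 deg C and growth is quantified by BacTiter-Glo.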
Active calls of the source: *; i = inactive; ? = inconclusive; / = no result given; [ ] = remark or other dose. The call rests on the fitted dose curve; in most records, active means well fitted curve in the direction sought with a large enough effect; inconclusive means small, poorly fitted or top-dose-only effect, or another doubt; inactive means no such curve, though single readings can be large; an effect the other way counts as inactive or inconclusive. Potency means the concentration at half of the fitted maximal effect.

SMILES | aSyn yeast inh | Abeta rescue | FUS yeast rescue | TDP-43 yeast inh
Cc1cc(C)c2c(-n3cccc3)nn(CC#N)c2n1 | 16.2% | i | i | 12.6µM*
COc1ccc(CNC(=O)C[C@H]2C[C@H](C(=O)N3CCOCC3)[C@@]3(C)c4[nH]c5ccc(Cl)cc5c4CCN3C2=O)cc1OC | 6.1% | i | i | 9.0%
Cn1c2ccccc2c2ncn(CCC3=CCCCC3)c(=O)c21 | -4.0% | i | i | 12.6µM*
Nc1c(-c2ccccc2)cnn1-c1cccc(Cl)c1 | 4.2% | i | i | 15.8µM*
Cc1ccc(CNC(=O)CSCc2nc(-c3cccc(C)c3)oc2C)cc1 | / | i | i | 23.3%
Cc1cc(C)cc(NC(=S)NCc2cccnc2)c1 | -5.7% | i | / | -0.8%
O=C(N/N=C/c1ccc(Cl)cc1)Nc1ccccc1 | 11.7% | i | i | 2.82µM*
COc1cc(OC)c(C2CC(=O)N3CN(c4ccccc4)CSC3=C2C#N)cc1OC (configuration not stated) | 6.7% | i | ? | 10.1%
C=CC[C@H](CC(=O)N[C@H](CO)Cc1ccccc1)C(=O)N[C@H](COC(=O)[C@@H](CC=C)CC(=O)OC(C)(C)C)Cc1c[nH]c2ccccc12 | -4.3% | i | 17.8µM* | -11.2%
Cn1c(=O)c2c(nc3n2CC(COc2ccccc2)O3)n(C)c1=O (configuration not stated) | 11.0% | i | i | 2.8%
O=C(Nc1cccc(NC(=O)c2c(F)cccc2F)n1)c1c(F)cccc1F | -21.0% | i | i | 0.0%
CC(C)NC(=O)NC(=O)COC(=O)c1ccc(OC(F)(F)F)cc1 | 6.5% | 10µM* | / | ?
COc1ccc(N2CCN(Cc3nc4scc(-c5cccs5)c4c(=O)[nH]3)CC2)cc1 | 1.8% | i | i | 3.5%
COc1ccccc1N1CCN(C(=O)c2sc3nc(-c4ccc(F)cc4)cn3c2C)CC1 | 17.3% | i | ? | 11.2µM*
COc1ccc2nc3c(cc2c1)c(NC(=O)c1cccs1)nn3CC(C)C | 2.4% | i | ? | 25.1µM*
CC1=C(C(=O)OCC2CCCO2)C(c2ccc(C)cc2)C2=C(CCCC2=O)N1 (configuration not stated) | -2.5% | i | i | 16.4%
O=C(NC(=S)Nc1ccc(-c2ccccc2)cc1)c1ccccc1 | 14.4% | i | i | -7.3%
Cc1cccc(CSc2nnc(CCCCCN)o2)c1 | -1.1% | i | i | -15.3%
Cc1cccc2sc(N3CCN(C(=O)c4ccco4)CC3)nc12 | / | i | i | 11.2µM*
Cc1cc(Nc2ncc(Cl)cc2Cl)n(-c2ccccc2)n1 | -27.4% | i | i | 7.08µM*
CCCC(=O)Nc1nc(-c2ccc3c(c2)OCCO3)cs1 | -18.8% | i | i | 10µM*
COc1ccc(C2NC(=O)C(C#N)=C(S)N2c2ccc(C)cc2)cc1OC (configuration not stated) | 1.5% | i | i | 18.9%
COc1ccc(-c2cc(-c3ccccc3O)[nH]n2)cc1OC | 11.3% | i | i | 12.6µM*
Cc1ccccc1NC(=O)c1ccc(F)c(S(=O)(=O)N(C)C2CCCCC2)c1 | / | ? | ? | 15.8µM*
CN(C)c1ccc(CNn2cnnc2SCC(=O)NC(C)(C)C)cc1 | 0.2% | i | i | 5.5%[9.22 µM]
SMILES | aSyn yeast inh | Abeta rescue | FUS yeast rescue | TDP-43 yeast inh
CC(=O)c1cccc(NC(=S)NC(=O)c2ccc(Br)cc2)c1 | 2.4% | i | / | 11.5%
OC(c1ccc(F)cc1)c1nc(-c2cccc(F)c2)cs1 (configuration not stated) | 17.0% | i | i | 11.2µM*
CC(C)c1cc(N2CCN(C(=O)c3ccco3)CC2)n2c(nc3ccccc32)c1C#N | -0.3% | i | i | 7.7%
CCOC(=O)c1c(NC(=O)COC(=O)c2cccc([N+](=O)[O-])c2)sc(C(=O)N(C)C)c1C | 1.5% | 12.6µM* | i | 14.4%
Cn1cccc1/C=C1\SC(=Nc2ccccc2)NC1=O | 0.3% | i | i | 16.0%
COCCCNc1nc2ccccc2nc1NS(=O)(=O)c1cc(Cl)ccc1Cl | 4.9% | i | i | 22.4µM*
Fc1ccc(Cn2cc(C(=S)N3CCOCC3)c3ccccc32)cc1 | -33.4% | i | i | ?
Cc1cc(Nc2ccc(Cl)cc2)n(-c2ccccc2)n1 | 8.5% | i | i | 10µM*
O=S(=O)(NCc1csc(-c2cccs2)n1)c1cccc(C(F)(F)F)c1 | 1.3% | i | i | 17.8µM*
COc1cc(NC(=O)c2cc(S(=O)(=O)N3CCC(C)CC3)cn2C)cc(OC)c1OC | / | i | i | 0.0%
